From the supplement of paper PMC10338343

Tested on: EfPiwi piRISC loaded with L1MC piRNA (26 nt)
Test: pre-steady-state target cleavage rate (min^-1); auxiliary factor: none (no Gtsf1); guide: L1MC piRNA 5'p-UAACUAAAUACUAUGCAAGCUGUAGG; MIWI and MILI are mouse PIWI proteins and EfPiwi is from a freshwater sponge; tags in brackets are library labels; higher = faster piRNA-guided slicing of the target
Summary of the method: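 In HEPES–potassium acetate buffer at 33 °C, […] transcribed, DNA-blocked target RNA library was mixed with 1 nM active affinity-purified piRISC carrying one synthetic guide, with or without 500 nM GTSF1 partner protein, for 0–8 or 0–960 min. Uncleaved targets were sequenced and normalised to depth and to weakly complementary targets; three trials were pooled and k3 was capped at 0.0001 min^-1. The pre-steady-state cleavage rate followed from a burst-and-steady-state fit.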

| Sequence | pre-steady-state target cleavage rate |
| --- | --- |
| UCCUGGAUGUCCUUGCAUAGUAAUUACUUA | < 0.0001 |
| UCCUGCUACAGCUUGCAAUCAUAAAUCAAA [g14:g25:cont:t1A] | < 0.0001 |
| UCCUGGAUCAGCUUGGAUACUAUUUAGUUA | < 0.0001 |
| UCCUGGAUGUCGAACGUAAGUAUUUAGUCA | < 0.0001 |
| UCCUGGAUGUCGAUGCAUUGUAUUAAGUUA | < 0.0001 |
| UCCUGGAUGUCGAACCUUAGUAUUUAGUUA | < 0.0001 |
| UCCUGGAUGUCGAACGUAUCUGAUUUAGUUA | < 0.0001 |
| UCCUGCUACAGCUUGCAUACAUUUUAGUAA | < 0.0001 |
| UCCUGGAUGUCCUUGCAAUCAUAAAUCAAA [g14:g19:cont:t1A] | < 0.0001 |
| UCCUGGAUGUCGAACGAUACUAUUUAGAUA | < 0.0001 |
| UCCUGGAUGUCGAUGGAUAGAAUUUAGUUA | < 0.0001 |
| UCCUGGAUGUCGAACGUAAGAAUUUAGUAA | < 0.0001 |
| UCCUGGAUGUCGAACCAUAGUAUUUCAGUUA | < 0.0001 |
| UCCUGGUACAGGAAGCAUAGUAUUUAGAAA | < 0.0001 |
| UCCUGGAUGUCGAAGCAUAGGAUUUAGUUA | < 0.0001 |
| UCCUGGAUGUCGAACGAUAAUAUUUAGUUA | < 0.0001 |
| UCCUGGAUGUCGAACGUAUCUAUUCAGUUA | < 0.0001 |
